Source: PubChem BioAssay
Most compounds without a hit are left out; they make up all but 20% or so of the library.
HCMV inh: human cytomegalovirus inhibition | HFF cells, HCMV-luciferase reporter, 72 h; hits give low values | activity change, negative = inhibition, % at 57.5 µM | 4.5% of 410,000 active; in the data active = activity change below about -60%; inconclusive = no clear call, values can overlap the other calls; inactive = above about -39%; note: % is set by controls: 0 for no effect and ±100 for the full control effect
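Compounds were evaluated in HFFs infected with an HCMV luciferase reporter virus (MOI 1 PFU/cell). Luciferase in lysates collected 72 h post infection served as the replication measure.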
Pf growth 96h: P. falciparum growth inhibition at 96 hour, primary screen for plastid delayed-death inhibitors. Potency, µM (series often up to 28.7 µM), for the others: top-dose activity change, negative = inhibition, hits mostly inhibitors. P. falciparum luciferase reporter growth, 96 h. 6.9% of 320,000 active; note: potency is the fitted concentration of half-maximal effect; % is set by controls: 0 for no effect and ±100 for the full control effect
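Infected RBCs, 2% Hct / 0.05% parasitemia final; luciferase-reporter P. falciparum; cpd 96 h, 37 C, 5% CO2; luciferase detection reagent; luminescence.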
Shiga toxin inh: Shiga toxin inhibition | Vero cells, Shiga toxin protein synthesis inhibition reporter | inhibition, % at 38.7 µM | 9.2% of 290,000 active | AID 2315; in the data active = inhibition mostly above about 28%, no sharp cut-off; inactive = mostly below about 43%; note: 0% is about no effect
Pf growth 48h: inhibits P. falciparum growth in the first generation, 48 h; 5.9% of 310,000 active; Potency, µM (doses to about 28.7 µM), without a hit: at the highest dose activity change, negative = inhibition, most hits filed as inhibitors; AID 504832; P. falciparum luciferase growth in erythrocytes, 48 h; note: potency is the fitted concentration of half-maximal effect; % is set by controls: 0 for no effect and ±100 for the full control effect
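Cell-based growth assay: transgenic P. falciparum expressing firefly luciferase, cultured in red cells within RPMI 1640 containing 0.5% w/v Albumax, 24 mM bicarbonate and gentamycin. A drop in luciferase activity indicates inhibition.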
Cycloheximide cs: affects cycloheximide protein synthesis inhibition readout, counter-screen. cell reporter, cycloheximide protein synthesis inhibition counterscreen. max response, %. 12% of 300,000 active. AID 2314; in the data active = max response mostly above about 13%, no sharp cut-off; inactive = mostly below about 14%; note: read at 38.3 µM for the half of the compounds with a filed dose; 0% is about no effect
Starred values were filed as active, the others as inactive; ? = inconclusive; . = not tested or not shown. Unless noted, calls come from the whole dose curve; as a rule, active = well fitted inhibition curve with a large enough effect; inconclusive = small, poorly fitted or top-dose-only effect, or another doubt; inactive = no such curve, though single readings can be large or run the other way.

SMILES	HCMV inh	Pf growth 96h	Shiga toxin inh	Pf growth 48h	Cycloheximide cs
CC(=O)N(c1cc(C)ccc1C)c1ccccc1[N+](=O)[O-]	-63*	.	.	.	.
COc1ccc(NC(=O)CSc2nc3ccccc3cc2Cc2ccccc2)cc1	-23	?	-5	?	2
CCn1c(=O)cc(SCC(=O)NCc2ccco2)c2ccccc21	4	?	10	6%	9
CC1=C(C(=O)N2CCCC(N3CCN(c4cccc(C(F)(F)F)c4)CC3)C2)OCCO1 (centres undefined)	-8	13µM*	-33	-17%	-1
COc1ccccc1C(c1nnnn1CCc1ccccc1)N1CCN(c2ccccc2)CC1 (centres undefined)	-31	?	-3	-3%	-2
COc1ccc(/C=N\Nc2ccccn2)c(OC)c1	51	6%	43	123%	39*
Cc1ccccc1N1C(=O)C(Oc2ccc(Cl)cc2)C1CNC(C)(C)C (centres undefined)	?	47%	-15	12µM*	-1
CC(=O)Nc1cccc(C(=O)/C=C/c2ccc(N(C)C)cc2)c1	30	105%	76*	118%	42*
COc1ccc(CCNS(=O)(=O)c2ccc(-c3ccc(=O)[nH]n3)o2)cc1OC	22	?	-2	8%	-5
OC[C@@H](O)C(O[C@@H]1O[C@@H](CO)[C@H](O)[C@H](O)[C@H]1O)[C@H](O)[C@@H](O)CO (some centres undefined)	.	?	.	-23%	.
CN(C(=O)CN(c1ccccc1)S(=O)(=O)c1ccc(F)cc1)C1CCS(=O)(=O)C1 (centres undefined)	-9	33%	-11	4%	1
O=S(=O)(SC1=NCCN1)c1ccccc1	0	.	.	.	.
Cc1ccc(OCCNC(=O)CCC(=O)N2CCOCC2)cc1	-25	35%	.	54%	.
CCc1ccc(NC(=O)Nc2cccc(OC)c2)cc1	?	24%	105*	104%	26*
C[C@@H](NC(=O)c1nc[nH]c1C(=O)N[C@@H](CCCCNC(=O)OC(C)(C)C)C(=O)OC(C)(C)C)c1ccccc1	-19	?	11	?	6
COc1ccc([C@@H](C)NC(=O)c2ccc3oc(C(C)C)nc3c2)cc1	59	0.66µM*	74*	47%	50*
COc1cc(CCCN2C(N)=NC[C@@H]2Cc2ccccc2)cc(OC)c1OC	-16	9.3µM*	-5	9.3µM*	-2
COc1ccc(C(=O)Nc2ccc(S(=O)(=O)N3CCc4ccccc43)cc2)cc1	-90*	.	.	.	.
Cc1cc(-c2ccc(S(=O)(=O)Nc3ccc(Cl)cc3C)cc2)on1	-78*	.	.	.	.
CC(C)(C)OC(=O)N1CCC(c2c(C(=O)Nc3ccc4c(c3)OCCO4)cnn2-c2ccc(F)cc2)CC1	-6	.	.	.	.
Cc1ccc(NC(=O)CCC(=O)n2nc(C)cc2C)c(C)c1	35	-7%	3	.	-4
CN1CCc2c(sc3c2C(=O)NC(c2ccc(OC(=O)c4ccccc4)cc2)N3)C1 (centres undefined)	199	.	.	.	.
Cc1cccc(C2NC(=O)c3c(sc4c3CCN(C)C4)N2)c1O (centres undefined)	41	.	.	.	.
CCCCNC(=O)C1c2ccccc2OCC(=O)N1Cc1cccnc1 (centres undefined)	-9	.	.	.	.
CN(C)CCNc1ncnc2c1ncn2[C@H]1CN(Cc2cccnc2)C[C@@H](CO)O1	33	.	.	.	.
SMILES	HCMV inh	Pf growth 96h	Shiga toxin inh	Pf growth 48h	Cycloheximide cs
CC[C@@]12C(=O)N(c3ccc(OC)cc3)C(=O)N1[C@H](c1ccc(Cl)cc1)[C@@H]1C(=O)N(C3CCCCC3)C(=O)[C@@H]12	-35	?	-9	?	-3
COC(=O)Cc1c(C)c2ccc(OCc3nn[nH]n3)cc2oc1=O	19	.	5	-4%	-2
O=Cc1cccc(OC(=O)/C=C/c2ccco2)c1	35	-9%	80*	61%	52*
CN(C)c1ccc(CNc2ncnc3sccc23)cc1	-82*	31%	14	-9%	2
CCOc1ccc(S(=O)(=O)NCC(c2ccco2)S(=O)(=O)c2ccc(F)cc2)cc1 (centres undefined)	-22	.	.	.	.
Cn1c(=O)c2c(nc(SCCOc3ccc4ccc(=O)oc4c3)n2C)n(C)c1=O	.	13µM*	-7	9%	-3
COc1cccc(CNC(=O)COC(=O)c2cccc(S(=O)(=O)N3CCCC3)c2)c1	-34	-1%	.	?	.
COc1ccc(-c2cc(-c3ccccc3)nc3c2COc2ccccc2-3)cc1	-6	.	.	.	.
CN(C)S(=O)(=O)NCCNc1ccc(C(F)(F)F)cc1[N+](=O)[O-]	-27	?	9	14%	12*
O=c1oc2cc(O)ccc2c2oc3cc(O)ccc3c12	-18	-11%	31*	-1%	13*
N#Cc1cccc(NC(=O)C2CCN(S(=O)(=O)c3ccc4[nH]c(=O)ccc4c3)CC2)c1	8	.	.	.	.
CCOC(=O)N1CCC(NC(=O)c2oc3c(F)cccc3c2C)CC1	-18	0%	62*	45%	65*
Cc1cc2cc(CN(Cc3ccc4c(c3)OCO4)C(=O)c3ccco3)c(=O)[nH]c2cc1C	.	?	-3	?	-2
N#Cc1c(NC(=O)c2ccccc2)sc2c1CCCCC2	76	?	55*	458%	48*
CCOc1ccc(NC(=O)Nc2nc3ccc(S(C)(=O)=O)cc3s2)cc1	-15	?	-11	-59%	-2
COc1ccc(OCC(=O)NC(Cc2c[nH]c3ccccc23)C(=O)O)cc1 (centres undefined)	12	.	.	.	.
CN(C)S(=O)(=O)c1ccc(Cl)c(NC(=O)CN2CCN(Cc3ccc4c(c3)OCO4)CC2)c1	-60*	0%	-6	?	-3
CC(=O)O[C@]1(C(C)=O)CCC2C3CCC4=CC(=O)CCC4(C)C3(F)C(O)CC21C (some centres undefined)	.	?	.	-26%	.
OC(CNCc1ccco1)Cn1c2ccccc2c2ccccc21 (centres undefined)	56	5%	-2	2.3µM*	-2
CCCCn1cc(S(=O)(=O)c2ccc(OC)cc2)c(=O)c2cc(CC)ccc21	-26	.	.	.	.
O=C(CSc1n[nH]c(-c2cccs2)n1)N1CCN(S(=O)(=O)c2ccc3ccccc3c2)CC1	-37	5.9µM*	-12	.	-1
COc1ccc(C(=O)NNC(=O)c2ccncc2)cc1	-27	-22%	7	-7%	6
Cc1cc(C)c(NS(=O)(=O)c2ccc(-c3cnc(C4CC4)o3)cc2)c(C)c1	-92*	.	.	.	.
CCNC(=S)N/N=C/c1cc(C)ccc1C	-7	32%	-5	18%	-1
CC(C(=O)Nc1ccccc1F)N1CCN(S(=O)(=O)c2ccc(C(F)(F)F)cc2)CC1 (centres undefined)	8	0%	.	?	.
CC(=O)Nc1cccc(C(=O)/C=C/c2cccs2)c1	-32	?	82*	-19%	54*
